# Measurements taken from PubChem BioAssay (NCATS).
# Results filed as inconclusive are left out. Unmarked numbers belong to inactive results. The source made the active and inactive calls. The call rests on the fitted dose curve; in most records, active means well fitted inhibition curve with a large enough effect; inconclusive means small, poorly fitted or top-dose-only effect; inactive means flat fitted curve, though single readings scatter.
# Molecular target: Dual specificity protein kinase CLK4 (Homo sapiens) (UniProt Q9HAZ1)
# Assay: qHTS Assay for Inhibitors of CDC-like Kinase 4 (ADP-Glo Assay) (AID 1771); further: nearly all actives have a fitted effect of over 70% in size
# Conditions: recombinant CLK4, ADP-Glo luminescence; series mostly up to 80 µM; activity change, negative = inhibition: at the top concentration
# Procedure: NIH Molecular Libraries Probe Production Centers Network [MLPCN] NIH Chemical Genomics Center [NCGC] MLPCN Grant: 1R03MH084827-01 Assay Submitter (PI): Tom Misteli NCGC Assay Overview: Clk4 (Invitrogen, cat# PV3839) was assayed using ATP and the RS repeat peptide (AnaSpec cat # 61722) as substrates. In the assay, the ADP levels were detected using Promega ADP-Glo technology wherein the remaining ATP from the kinase reaction is first depleted with an ATPase reagent followed by a reagent that contains and enzyme which converts the ADP produced to ATP as well as Ultra-Glo luciferase and D-luciferin which generates a bioluminescence signal from the ATP. The positive control for the assay was TG003 (Sigma-Aldrich, cat# 300801-52-9) which has been described as an inhibitor of Clk 4[1].
# NCGC Assay Protocol Summary: Two uL/well of substrate-buffer solution (100 uM RS peptide, 1 uM ATP, 1x ADP-Glo Buffer A, 2 mM MgCl2, 0.5 mM EGTA, 2.5 mM DTT, 0.01% Triton X-100, final concentrations) was dispensed into 1536-well plates (Greiner, solid white, medium binding assay plates) with the Aurora Discovery BioRAPTR Flying Reagent Dispenser (FRD; Beckton-Dickenson). Twenty-three nanoliter of compound and control solutions were transferred to the assay plate using a Kalypsys pin-tool followed by 0.5 uL/well Clk4-buffer solution (25 nM Clk4, 1x ADP-Glo Buffer A, 2 mM MgCl2, 0.5 mM EGTA, 2.5 mM DTT, 0.01% Triton X-100 final concentration) dispensing for a total kinase reaction volume of 2.5 uL/ well. After 1 hr of room-temperature incubation, 2.5 uL ADP-Glo reagent was added and incubated at room temperature for 45 min to stop the kinetic reaction and degrade residual ATP. The ADP product was then converted to ATP by adding 5 uL per well of ADP-Glo Reagent II to yield a total assay volume of 10 uL/ well. Luminescence was detected after 30 min room temperature incubation with the Perkin Elmer Viewlux.
# On the % scale 0 is the no-effect control and ±100 the full control effect; potency means the concentration at half of the fitted maximal effect.
# Dual specificity protein kinase CLK4 (Homo sapiens), sequence (Q9HAZ1 whole entry, looked up): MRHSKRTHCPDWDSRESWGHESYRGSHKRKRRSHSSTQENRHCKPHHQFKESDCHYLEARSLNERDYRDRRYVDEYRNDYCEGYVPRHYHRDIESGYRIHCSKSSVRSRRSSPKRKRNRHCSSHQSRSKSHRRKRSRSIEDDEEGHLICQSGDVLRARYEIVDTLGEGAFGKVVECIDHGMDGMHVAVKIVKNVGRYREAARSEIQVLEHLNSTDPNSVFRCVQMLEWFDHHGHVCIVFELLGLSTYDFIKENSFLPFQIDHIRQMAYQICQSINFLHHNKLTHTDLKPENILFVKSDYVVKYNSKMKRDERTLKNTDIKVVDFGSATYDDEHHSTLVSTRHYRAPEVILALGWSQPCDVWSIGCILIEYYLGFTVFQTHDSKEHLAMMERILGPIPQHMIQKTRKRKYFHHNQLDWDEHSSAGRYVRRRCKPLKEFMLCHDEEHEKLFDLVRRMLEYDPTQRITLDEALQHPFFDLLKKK
SMILES,Potency,"activity change, negative = inhibition [%]"
COc1ccc2[nH]cc(CCNc3cc(-c4cccc(C#N)c4)ncn3)c2c1,31.6 µM (active),
COc1cccc(-c2cncnc2NCCN2CCOCC2)c1,,-16.8
CN(C)c1ncc2nc(CCc3ccccc3)c(=O)n(Cc3cccs3)c2n1,,0.47
Clc1ccccc1-c1ccc2ncnc(NCCN3CCOCC3)c2c1,25.1 µM (active),
COCCn1c(=O)c(CCc2ccccc2)nc2cnc(OCc3ccccc3)nc21,,0.316
COc1ccccc1CNc1ncncc1-c1ccccc1Cl,,-23.6
CN(C)c1ccc(-c2cc(N(C)Cc3ccco3)ncn2)cc1,31.6 µM (active),
COc1ccccc1-c1nc(NC2CC2)c2ccccc2n1,14.1 µM (active),
COc1ccccc1-c1nccc(NCc2cccs2)n1,,-1.2
COc1ncc2nc(-c3ccccc3)c(=O)n(CCc3ccccc3)c2n1,,0.252
Clc1ccccc1-c1nc(-n2ccnc2)c2ccccc2n1,2.24 µM (active),
COc1ccccc1CNc1ccnc(-c2cccnc2)n1,28.2 µM (active),
COc1ccc2[nH]cc(CCNc3ncncc3-c3ccccc3Cl)c2c1,10 µM (active),
COc1cccc(-c2nc(NCc3cccnc3)c3ccccc3n2)c1,17.8 µM (active),
COc1ccc2[nH]cc(CCNc3ncnc4ccc(-c5ccoc5)cc34)c2c1,0.708 µM (active),
COc1ccc2[nH]cc(CCNc3ncncc3-c3ccoc3)c2c1,15.8 µM (active),
COc1cccc(-c2nc(NCCN3CCOCC3)c3ccccc3n2)c1,15.8 µM (active),
Cc1cnc(CNc2ncnc3ccc(-c4ccccc4Cl)cc23)cn1,14.1 µM (active),
COc1cccc(Nc2ncc3ncc(=O)n(CCC#N)c3n2)c1,3.55 µM (active),
CN(C)C(=O)c1ccc(-c2cc(NCc3ccccc3)ncn2)cc1,31.6 µM (active),

SMILES,Potency,"activity change, negative = inhibition [%]"
CN(Cc1ccco1)c1nc(-c2cccnc2)nc2ccccc12,14.1 µM (active),
COc1ccc(Oc2ncc3nc(-c4cc(F)cc(F)c4)c(=O)n(C4CC4)c3n2)cc1,,-7.45
COCCn1c(=O)c(-c2ccc(F)cc2)nc2cnc(Oc3ccccc3)nc21,,2.73
COCCNc1ncnc2ccc(-c3ccccc3OC)cc12,10 µM (active),
N#Cc1cccc(-c2ccc3ncnc(NCc4cccs4)c3c2)c1,8.91 µM (active),
CN1CCN(c2ncc3nc(-c4cn(C)c5ccccc45)c(=O)n(CCC#N)c3n2)CC1,,-11.5
COc1cccc(-c2ccc3ncnc(N4CCNCC4)c3c2)c1,2 µM (active),
c1cn(-c2ncnc3ccc(-c4ccoc4)cc23)cn1,0.199 µM (active),
O=c1c(CCc2ccccc2)nc2cnc(Nc3ccccc3)nc2n1C[C@H]1CCCO1,,-9.94
CN(C)c1ncc2nc(CCc3ccccc3)c(=O)n(CCc3ccccc3)c2n1,,-5.79
COc1cccc(Cn2c(=O)cnc3cnc(Nc4cccc(OC)c4)nc32)c1,2.24 µM (active),
COc1ccccc1-c1nc(Nc2ccncc2)c2ccccc2n1,12.6 µM (active),
Cc1cnc(CNc2ncnc3ccc(-c4ccccc4C)cc23)cn1,25.1 µM (active),
COc1ccc2[nH]cc(CCNc3ncncc3-c3ccc4c(c3)OCO4)c2c1,7.08 µM (active),
CN(Cc1ccco1)c1ncnc2ccc(-c3cccc(NS(C)(=O)=O)c3)cc12,7.94 µM (active),
CCNc1ncc2nc(CCc3ccccc3)c(=O)n(Cc3cccc(OC)c3)c2n1,,-0.572
CN(Cc1ccco1)c1nc(-c2ccccc2C(F)(F)F)nc2ccccc12,28.2 µM (active),
FC(F)(F)c1ccccc1-c1nc(NCc2cccnc2)c2ccccc2n1,,-22.5
COc1ccc(-c2nc3cnc(N4CCOCC4)nc3n(-c3ccc(OC)cc3)c2=O)cc1,,-16.3
COc1ccc(-c2nc3cnc(N4CCN(C)CC4)nc3n(CCc3ccccc3)c2=O)cc1,,3.75
